Test results as given in PubChem BioAssay (NCATS).
Records with an inconclusive call do not appear. Calls of active or inactive are those of the source. Calls follow the shape of the dose curve; as a rule, active = well fitted curve in the direction sought with a large enough effect; inconclusive = small, poorly fitted or top-dose-only effect, or another doubt; inactive = no such curve, though single readings can be large; an effect the other way counts as inactive or inconclusive.

Columns and labels:
[1] = Cellular Toxicity (caspase-3) Mesangial (AID 660); conditions: mesangial cells, normalized: DMSO 0%, 100 µM tamoxifen 100%; at 91.7 µM (top of the series);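 also: combined caspase 3 and 7 activity read by Caspase-Glo luminescence; cells exposed to compound for 16 h before the caspase read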
Procedure, shortened: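 Mesangial cells, 1000/well, 5 h settle at 37 °C; compound 16 h, 37 °C; Caspase-Glo 3/7 reagent 20 min RT; luminescence. Norm.: DMSO = 0%, tamoxifen 100 uM = 100%. AC50, Hill fit.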

[2] = Cellular Toxicity (caspase-3) SK-N-SH (AID 661);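 also: 0% = DMSO basal and 100% = 10 µM staurosporine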
Procedure, shortened: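 Human neuroblastoma SK-N-SH, 1500 cells/well, 5 hr pre-incubation, then compound 16 hr, 37 °C. Caspase-Glo 3/7 reagent, 1 hr RT, luminescence. Norm. to DMSO/10 uM staurosporine; Hill-fit AC50.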

[3] = Cellular Toxicity (caspase-3) Hek293 (AID 664); conditions: HEK293 caspase-3 activation, DMSO = 0%, 100 µM tamoxifen = 100%; at 92.2 µM (top of the series);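 also: cells exposed to compound for 16 h at 37 °C before readout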
Procedure, shortened: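 Cells plated, 5 hr at 37 °C; compounds added; 16 hr at 37 °C; Caspase-Glo 3/7 reagent, 20 min RT; luminescence read. Activation expressed relative to DMSO and 100 uM tamoxifen, AC50 by Hill model.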

[4] = Cellular Toxicity (caspase-3) N2a (AID 665);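 also: compound exposure lasted 16 h at 37 °C before readout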
Procedure, shortened: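 N2a cells, 1500/well, 5 h settle at 37 °C; cpd 16 h, 37 °C; Caspase-Glo 3/7, 1 h RT; luminescence. Norm: DMSO = 0, 10 uM staurosporine = 100%. AC50, Hill fit.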

[5] = Cellular Toxicity (caspase-3) NIH 3T3 (AID 666);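 also: 0% = DMSO basal and 100% = 100 µM tamoxifen stimulation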
Procedure, shortened: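 Luminescence from aminoluciferin released by caspase-3/7 cleavage of a peptide substrate served as read-out. Mouse fibroblast NIH 3T3 cells were exposed to compounds over a concentration range for 16 hours, and AC50 values came from standard Hill modelling.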

[6] = Cellular Toxicity (caspase-3) Renal Proximal Tubule (AID 667); conditions: Potency: caspase-3 activation;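 also: cells exposed to compound for 16 hours at 37 °C before detection; 0% = DMSO basal and 100% = 10 µM staurosporine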
Procedure, shortened: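 Freshly isolated primary rat kidney proximal tubule cells, 1000/well, treated 16 hr at 37 °C, then Caspase-Glo 3/7 luminescence after 1 hr. Normalized to DMSO and 10 uM staurosporine; AC50 from Hill fit.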

[7] = target: Cytochrome P450 3A4 (Homo sapiens) (UniProt P08684); assay: qHTS Assay for Inhibitors and Substrates of Cytochrome P450 3A4 (AID 884); also: % is scaled to controls: 0 for no effect and ±100 for the full control effect; nearly all actives have a fitted effect of over 50% in size
Procedure, shortened: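 20 nM human CYP3A4 with 25 uM Luciferin-PPXE (at KM) in 200 mM KPO4, preincubated 10 min with compound; NADPH regeneration started a 60 min RT reaction. Luciferin detected by luminescence, normalized to 57 uM ketoconazole as full inhibition.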

[8] = Cell Viability - LYMP2-001 (AID 921);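 also: 0% = DMSO only and full inhibition = tetraoctylammonium bromide control wells; nearly all actives have a fitted effect of over 70% in size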
Procedure, shortened: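 Human lymphoblastoid LYMP2-001 cells, 2500 per well, in complete medium, treated 24 h at 37 C. Viability from cellular ATP by CellTiter-Glo luminescence; AC50 from Hill-equation fits of qHTS concentration-response.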

[9] = MultiTox-Fluor Cytotoxicity Assay - LYMP1-001 - Dead Cells (AID 946)
Procedure, shortened: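 Cytotoxicity as increased dead-cell protease fluorescence (bis-AAF-R110, 485/520 nm), read 60 min after MultiTox-Fluor reagent. Human lymphoblastoid line exposed 16 h; Hill-fitted AC50, with DMSO as 0% and 15 uM tetraoctylammonium bromide as 100%.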

[10] = MultiTox-Fluor Cytotoxicity Assay - LYMP1-001 - Live Cells (AID 947);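 also: 0% = DMSO only and full inhibition = tetraoctylammonium bromide control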
[11] = Cell Viability - LYMP1-002 - Assay at 16 hr (AID 948);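 also: 0% = DMSO alone and full effect = 92 µM tetraoctylammonium bromide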
Procedure, shortened: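 LYMP1-002 human lymphoblastoid cells, 2500/well, were treated with compounds for 16 hr at 37 C in complete medium. Viability was read as intracellular ATP by CellTiter-Glo luminescence, and AC50 was derived from a Hill fit to concentration-response data.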

[12] = MultiTox-Fluor Cytotoxicity Assay - LYMP1-002 - Live Cells (AID 955); also: % is scaled to controls: 0 for no effect and ±100 for the full control effect
Procedure, shortened: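 Read-out is live-cell protease activity (cell-permeant GF-AFC substrate, fluorescence Ex/Em=405/510), where a decrease indicates acute toxicity. Human lymphoblastoid cells were treated 16 hours at 37 C in a concentration series, and AC50 values came from standard Hill modelling.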

[13] = MultiTox-Fluor Cytotoxicity Assay - LYMP1-002 - Dead Cells (AID 960); also: nearly all actives have a fitted effect of over 60% in size
Procedure, shortened: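 LYMP1-002 cells 2500/well; 5 hr 37 C pre-incubation; compound 16 hr 37 C; MultiTox-Fluor reagent 60 min RT; dead-cell fluor Ex/Em 485/520. Norm. to DMSO (0%) vs 15 uM tetraoctylammonium bromide (100%); Hill AC50.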

[14] = MultiTox-Fluor Cytotoxicity Assay - LYMP1-003 - Dead Cells (AID 961); also: nearly all actives have a fitted effect of over 70% in size
Procedure, shortened: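 Dead-cell protease release, detected as bis-AAF-R110 fluorescence at 485/520 nm, was measured in LYMP1-003 cells after 16 h compound treatment at 37 C. AC50 values came from Hill-modeled qHTS curves normalized to DMSO (0%) and 15 uM tetraoctylammonium bromide (100%).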

[15] = MultiTox-Fluor Cytotoxicity Assay - LYMP1-003 - Live Cells (AID 962);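 also: cells exposed to compound for 16 hours at 37 °C; 0% = DMSO only and full loss = 92 µM tetraoctylammonium bromide; cytotoxic hits lower the live-cell protease signal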
Procedure, shortened: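 qHTS, 1536-well; 2500 cells/well LYMP1-003; 5 hr 37 C settle; cpd 16 hr 37 C; MultiTox-Fluor reagent 60 min RT; live-cell protease fluor. 405/510; Hill-fit AC50; tetraoctylammonium bromide pos. ctrl.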

[16] = Cell Viability - LYMP1-003 - Assay at 24 hr (AID 963);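 also: plate controls were DMSO only for no effect and tetraoctylammonium bromide positive control for full effect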
Procedure, shortened: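 Cells seeded at 2500/well, 5 hr at 37 C; compounds added; 24 hr at 37 C; CellTiter-Glo added, 30 min room temperature; luminescence read. Decrease in ATP taken as cytotoxicity, AC50 from Hill modelling.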

[17] = Cell Viability - LYMP1-003 - Assay at 40 hr (AID 964); also: % is scaled to controls: 0 for no effect and ±100 for the full control effect; nearly all actives have a fitted effect of over 60% in size
Procedure, shortened: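 Cells were seeded at 2500 per well and incubated 5 hr at 37 C. Compounds were added across a concentration series and left 40 hr at 37 C. CellTiter-Glo was added for 30 min at room temperature before luminescence reading.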

[18] = Cell Viability - LYMP2-003 (AID 965);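 also: cells exposed to compounds for 24 h before reading; 0% = DMSO only and full effect = 92 µM tetraoctylammonium bromide; nearly all actives have a fitted effect of over 50% in size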
Procedure, shortened: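 Human lymphoblastoid LYMP2-003 cells, 2500/well, exposed to compounds for 24 h at 37 C in complete medium. Viability read as intracellular ATP by CellTiter-Glo luminescence; AC50 from Hill-equation fits of qHTS concentration-response data.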

[19] = Cellular Toxicity (caspase-3) H-4-II-E (AID 663); conditions: H-4-II-E rat hepatoma, scaled: DMSO 0%, 100 µM tamoxifen 100%; at 92.2 µM (top of the series);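 also: cells exposed to compound for 16 hr before readout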
Procedure, shortened: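 Luminescence from caspase-cleaved aminoluciferin substrate, read 20 min after reagent addition, reports caspase 3/7 activation in rat H-4-II-E cells after 16 hr compound exposure. Normalized to DMSO (basal) and 100 uM tamoxifen (100%); AC50 from Hill fits.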

[20] = target: Cytochrome P450 3A4 (Homo sapiens) (UniProt P08684); assay: qHTS Assay for Activators of Cytochrome P450 3A4 (AID 885); also: nearly all actives have a fitted effect of over 65% in size
Procedure, shortened: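 Signal was normalized against complete inhibition by 57 uM ketoconazole. The reaction used 20nM CYP3A4 with 25uM Luciferin-PPXE, 10-min compound preincubation and a 60-min NADPH-supported step at RT.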

Sequence of Cytochrome P450 3A4 (Homo sapiens) (P08684 whole entry, looked up): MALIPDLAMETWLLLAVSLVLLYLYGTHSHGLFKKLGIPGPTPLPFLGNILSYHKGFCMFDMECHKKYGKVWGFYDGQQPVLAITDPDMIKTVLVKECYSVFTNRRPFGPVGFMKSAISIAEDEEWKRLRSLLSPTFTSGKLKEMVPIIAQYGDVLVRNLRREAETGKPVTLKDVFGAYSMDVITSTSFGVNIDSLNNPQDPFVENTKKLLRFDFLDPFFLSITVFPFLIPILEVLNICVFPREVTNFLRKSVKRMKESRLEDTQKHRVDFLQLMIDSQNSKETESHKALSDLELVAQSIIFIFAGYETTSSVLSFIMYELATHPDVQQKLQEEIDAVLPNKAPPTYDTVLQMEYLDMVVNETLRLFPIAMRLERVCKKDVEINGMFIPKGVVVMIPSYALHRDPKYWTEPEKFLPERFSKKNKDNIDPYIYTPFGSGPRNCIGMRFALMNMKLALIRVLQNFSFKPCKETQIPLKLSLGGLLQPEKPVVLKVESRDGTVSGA

CCCCCCCN
inactive: caspase-3 activation [1] 1.08% | outcome [2] | caspase-3 activation [3] -0.824% | outcome [4] | outcome [5] | Potency [6] | Potency [7] | Potency [8] | outcome [9] | outcome [10] | outcome [11] | outcome [12] | outcome [13] | Potency [14] | Potency [15] | Potency [16] | Potency [17] | Potency [18]

Cc1cccc(C)c1O
inactive: caspase-3 activation [1] -0.0557% | outcome [2] | outcome [4] | outcome [5] | Potency [6] | Potency [7] | Potency [8] | outcome [9] | outcome [10] | outcome [11] | outcome [12] | outcome [13] | Potency [14] | Potency [15] | Potency [16] | Potency [17] | Potency [18]

NC(=S)NNC(N)=S
inactive: caspase-3 activation [1] -0.792% | outcome [2] | caspase-3 activation [3] 1.03% | outcome [4] | outcome [5] | Potency [6] | Potency [7] | Potency [8] | outcome [9] | outcome [11] | outcome [12] | outcome [13] | Potency [14] | Potency [15] | Potency [16] | Potency [17] | Potency [18]

Cc1ccc(Cl)cc1N
inactive: outcome [2] | caspase-3 activation [19] -0.363% | caspase-3 activation [3] -3.36% | outcome [4] | outcome [5] | Potency [6] | outcome [20] | Potency [8] | outcome [9] | outcome [10] | outcome [11] | outcome [12] | outcome [13] | Potency [15] | Potency [16] | Potency [17]

O=[N+]([O-])c1c(Cl)cc(Cl)cc1Cl
inactive: outcome [2] | caspase-3 activation [19] 0.356% | caspase-3 activation [3] -0.873% | outcome [4] | outcome [5] | Potency [6] | Potency [7] | Potency [8] | outcome [9] | outcome [10] | outcome [11] | outcome [12] | outcome [13] | Potency [14] | Potency [15] | Potency [16] | Potency [17] | Potency [18]

CCCCCCCCC/C=C/CC1CC(=O)OC1=O (stereo not given)
inactive: outcome [2] | caspase-3 activation [19] 1.69% | outcome [4] | outcome [5] | Potency [6] | Potency [7] | Potency [8] | outcome [9] | outcome [10] | outcome [11] | outcome [12] | Potency [14] | Potency [15] | Potency [16] | Potency [17]

O=Cc1c(Cl)cccc1Cl
inactive: outcome [2] | caspase-3 activation [19] 5.93% | caspase-3 activation [3] 1.92% | outcome [4] | outcome [5] | Potency [6] | Potency [7] | Potency [8] | outcome [9] | outcome [10] | outcome [11] | outcome [12] | Potency [14] | Potency [15] | Potency [16] | Potency [17] | Potency [18]

CC(=O)C1(C)CC2=C(CCCC2(C)C)CC1C (stereo not given)
inactive: outcome [2] | caspase-3 activation [19] 1.88% | caspase-3 activation [3] 2.01% | outcome [4] | outcome [5] | Potency [6] | Potency [7] | Potency [8] | outcome [9] | outcome [10] | outcome [11] | outcome [12] | outcome [13] | Potency [14] | Potency [15] | Potency [16] | Potency [17] | Potency [18]

Cc1ccccc1C(=O)O
inactive: outcome [2] | caspase-3 activation [19] -0.229% | caspase-3 activation [3] -3.25% | outcome [5] | Potency [6] | Potency [7] | Potency [8] | outcome [9] | outcome [11] | outcome [12] | Potency [14] | Potency [15] | Potency [16] | Potency [17]

CCCCC(=O)N(C)C
inactive: outcome [2] | caspase-3 activation [19] -1.29% | caspase-3 activation [3] 1.13% | outcome [4] | outcome [5] | Potency [6] | Potency [7] | Potency [8] | outcome [9] | outcome [11] | outcome [12] | outcome [13] | Potency [14] | Potency [15] | Potency [16] | Potency [17] | Potency [18]

CC(=O)c1ccccn1
inactive: outcome [2] | caspase-3 activation [19] 1.68% | caspase-3 activation [3] 0.0845% | outcome [4] | outcome [5] | Potency [6] | Potency [7] | Potency [8] | outcome [9] | outcome [10] | outcome [11] | outcome [12] | Potency [14] | Potency [15] | Potency [16] | Potency [17] | Potency [18]

CCCCCCCCCCCCOCC1CO1 (stereo not given)
inactive: outcome [2] | caspase-3 activation [19] 3.02% | caspase-3 activation [3] 2.47% | outcome [4] | outcome [5] | Potency [6] | Potency [7] | Potency [8] | outcome [9] | outcome [10] | outcome [11] | outcome [12] | outcome [13] | Potency [14] | Potency [15] | Potency [16] | Potency [17] | Potency [18]

CN(C)c1cccc(O)c1
inactive: outcome [2] | caspase-3 activation [19] 2.04% | caspase-3 activation [3] 0.706% | outcome [4] | outcome [5] | Potency [6] | Potency [7] | Potency [8] | outcome [9] | outcome [10] | outcome [11] | outcome [12] | outcome [13] | Potency [14] | Potency [15] | Potency [16] | Potency [17] | Potency [18]

CC(C)CCOC(=O)/C=C/c1ccccc1
inactive: outcome [2] | caspase-3 activation [19] 1.34% | outcome [5] | Potency [6] | Potency [7] | Potency [8] | outcome [9] | outcome [10] | outcome [11] | outcome [12] | outcome [13] | Potency [14] | Potency [15] | Potency [16] | Potency [17]

CNC(=O)N(c1ccccc1)c1ccccc1
inactive: outcome [2] | caspase-3 activation [19] 1.51% | caspase-3 activation [3] 0.502% | outcome [4] | outcome [5] | Potency [6] | Potency [7] | Potency [8] | outcome [9] | outcome [10] | outcome [11] | outcome [12] | outcome [13] | Potency [14] | Potency [15] | Potency [16] | Potency [17]

N#CC1(O)CCCCC1
inactive: outcome [2] | caspase-3 activation [19] -0.143% | caspase-3 activation [3] 1.67% | outcome [4] | outcome [5] | Potency [6] | Potency [7] | Potency [8] | outcome [9] | outcome [10] | outcome [11] | outcome [12] | outcome [13] | Potency [14] | Potency [15] | Potency [16] | Potency [17] | Potency [18]
